Measurements taken from PubChem BioAssay (EPA / NIEHS).
Several values for one entry are separate records, joined by “and”; a condition that tells them apart may be missing. Equal entries are not always repeated. Some structures have more than one record in an assay (separate samples or runs), and their calls can disagree. Activity calls are given as the source filed them. How the source made its calls: active means hit-call score of the fitted dose curve at least 0.9, where 1 is the maximum; inactive means score below 0.9.

read-out: Tissue plasminogen activator (tPA), PLAT (gene 5327); assay: BSK_BE3C_tPA: BioMAP Diversity Plus: BE3C Assay for Tissue plasminogen activator (tPA) Biomarker Activity (AID 2283041); conditions: primary human bronchial epithelial cells; actives raise or lower the signal;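 on outcome: tPA level quantified by ELISA one day after compound addition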
Description: BSK_BE3C is a cell-based, multiplexed-readout assay that uses bronchial epithelial cell, a human lung primary cell, with measurements taken at 24 hours after chemical dosing in a 96-well plate.BSK_BE3C_tPA is an assay component measured in the BSK_BE3C assay. It measures tPA antibody related to regulation of gene expression using ELISA technology.Data from the assay component BSK_BE3C_tPA was analyzed into 1 assay endpoint. This assay endpoint, BSK_BE3C_tPA, was analyzed with bidirectional fitting relative to DMSO as the negative control and baseline of activity. Using a type of binding reporter, gain or loss-of-signal activity can be used to understand changes in the signaling as they relate to the gene PLAT. Furthermore, this assay endpoint can be referred to as a primary readout, because this assay has produced multiple assay endpoints where this one serves a signaling function. To generalize the intended target to other relatable targets, this assay endpoint is annotated to the protease intended target family, where the subfamily is serine protease.
The levels of cell surface (or secreted, indicated by the prefix "s") biomarker endpoints were measured by ELISA. Overt cytotoxicity to cells in confluent adherent cultures (all systems other than the BT system) was assessed by measuring total protein levels using sulforhodamine B (SRB) staining in parallel cultures at the time of biomarker measurements, indicated as SRB endpoints. For proliferation assays for adherent cell types, individual cell types are cultured at sub-confluence and relative cell numbers quantified by SRB staining at time points optimized for each system (48 h: 3C and CASM3C systems; 72 h: BT and HDF3CGF systems; 96 h: SAg system). SRB was performed by staining cells with 0.1% SRB after fixation with 10% TCA and reading wells at 560 nm.Viability and proliferation of PBMC (T cells) was quantified by Alamar Blue reduction for the SAg and BT systems. For PBMC viability (referred to as PBMC Cytotoxicity within the assay endpoint names), cells were plated (75,000/well in a 96-well plate) and then chemical samples added for 1 h before addition of activators, SEB and TSST-1 (20 ng/mL final concentration each). Cells were incubated for 90 h. Then, Alamar Blue (20 uL/well) (Invitrogen, Cat DAL1100) was added for 6 h, and the plates were read with a fluorescence microplate reader at 546/580 nm (excitation/emission). For PBMC proliferation, cells were plated and activated as above but incubated for only 16 h prior to addition of Alamar Blue. Plates were read after 6 h.

| Structure (SMILES) | outcome | AC50 |
| --- | --- | --- |
| CCc1nn(C2CCCCC2)c2cc(C3(C#N)CCC(C(=O)O)CC3)ccc12 (stereo not given) | inactive |  |
| Cc1oc(-c2ccccc2)nc1CCOc1ccc(C[C@H](Nc2ccccc2C(=O)c2ccccc2)C(=O)O)cc1 | inactive |  |
| O=[N+]([O-])c1ccc(O)cc1 | inactive |  |
| CC(C)CCCCCCOC(=O)CCCCC(=O)OCCCCCCC(C)C | inactive |  |
| CCCOc1sc(C(=O)N2CCC(c3cc(CN)ccc3F)CC2)c(C)c1Br |  | 5.19 µM (active) |
| c1ccc2cc3c(ccc4ccccc43)cc2c1 | inactive |  |
| CC[C@H](c1ccc(O)cc1)[C@@H](CC)c1ccc(O)cc1 |  | 27.5 µM (active) |
| OC1CCC(C2CCCCC2)CC1 (stereo not given) | inactive |  |
| CC(C)(C)c1ccc(O)c(C(C)(C)C)c1 |  | 27.5 µM (active) |
| C[C@@H]1C[C@H]2[C@@H]3CCC4=CC(=O)C=C[C@]4(C)[C@@]3(F)[C@@H](O)C[C@]2(C)[C@@]1(O)C(=O)COP(=O)(O)O | inactive | 478 nM (active) and 416 nM (active) |
| COCC(C)OCC(C)O (stereo not given) | inactive |  |
| CN1CCN(c2ccccc2/C=C2\SCCN(c3ccc(Cl)c(Cl)c3)C2=O)CC1 |  | 25.7 µM (active) |
| c1ccc2c(c1)Cc1ccccc1-2 | inactive |  |
| COCC(C)O (stereo not given) | inactive |  |
| CCCCCCCCCCCCCC[N+](C)(C)C |  | 0.883 µM (active) |
| OCCC(F)(F)C(F)(F)C(F)(F)C(F)(F)C(F)(F)C(F)(F)C(F)(F)C(F)(F)F | inactive | 11.6 µM (active) and 14 µM (active) |
| O=C(O)c1ccccc1C(c1ccc(O)cc1)c1ccc(O)cc1 | inactive |  |
| O=C(O)Cc1cc(I)c(Oc2cc(I)c(O)c(I)c2)c(I)c1 |  | 4.84 µM (active) |
| NC(=O)N(O)[C@@H]1C=C[C@H](Oc2cccc(Oc3ccc(F)cc3)c2)C1 |  | 5.68 µM (active) |

| Structure (SMILES) | outcome | AC50 |
| --- | --- | --- |
| CCCCCCC(=O)O | inactive |  |
| C#C[C@]1(O)CC[C@H]2[C@@H]3CCC4=CC(=O)CC[C@@H]4[C@H]3CC[C@@]21C | inactive |  |
| CCCCC(CC)COC(=O)CCCCC(=O)OCc1ccccc1 (stereo not given) | inactive |  |
| C=C(C)C(=O)OCCC(F)(F)C(F)(F)C(F)(F)C(F)(F)C(F)(F)C(F)(F)F | inactive | 3.97 µM (active) |
| CC(=O)CC(C)(C)O | inactive |  |
| CN(C)C=O | inactive |  |
| O=c1c(-c2ccc(O)cc2)coc2cc(O)ccc12 | inactive |  |
| Cc1cc(CCN2CCN(c3nsc4ccccc34)CC2)cc2c1NC(=O)CC2(C)C |  | 25.8 µM (active) |
| CC(C)(C)c1cc(C(C)(C)C)c(O)c(C(C)(C)C)c1 | inactive |  |
| Nc1cccc2c(N)cccc12 | inactive |  |
| c1ccc2c(c1)ccc1ccccc12 | inactive |  |
| CCCCCCCCCCCCc1ccccc1S(=O)(=O)O |  | 6.79 µM (active) |
| NCC(F)(F)C(F)(F)C(F)(F)C(F)(F)C(F)(F)C(F)(F)C(F)(F)F | inactive |  |
| CCCCCCCCCCCCCCCS(=O)(=O)Oc1ccccc1 | inactive |  |
| CCCCCCCCCCCCN1CCCC1=O |  | 15.4 µM (active) |
| CCC(C)(C)C1CCC(O)CC1 (stereo not given) | inactive |  |
| COC(=O)CCCCC(=O)OC | inactive |  |
| CCc1ccc(CCOc2ccc(CC3SC(=O)NC3=O)cc2)nc1 (stereo not given) | inactive |  |
